Compounds with a hit are over-represented: about 2.9% of the library has one in this group of screens.
PLC-gamma1 inh: PLC-gamma1 (human) inhibition, primary screen. purified PLC-gamma1, fluorogenic substrate, fluorescence. inhibition, % at 12.2 µM. actives 0.84% (n = 370,000); in the data active means inhibition above about 9.5%
ADAM17 inh: inhibitors of human ADAM17. recombinant ADAM17, EDANS/DABCYL FRET peptide cleavage. AID 720648. P78536. inhibition, % at 6.95 µM. actives 0.83% (n = 370,000);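 active means inhibition above the mean of compounds lying between control limits plus 3 SD, set per campaign, cut at about 8.5% in these data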;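 further: 0% = DMSO-only wells as the low control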
Target sequence (P78536 215-824 limits assumed): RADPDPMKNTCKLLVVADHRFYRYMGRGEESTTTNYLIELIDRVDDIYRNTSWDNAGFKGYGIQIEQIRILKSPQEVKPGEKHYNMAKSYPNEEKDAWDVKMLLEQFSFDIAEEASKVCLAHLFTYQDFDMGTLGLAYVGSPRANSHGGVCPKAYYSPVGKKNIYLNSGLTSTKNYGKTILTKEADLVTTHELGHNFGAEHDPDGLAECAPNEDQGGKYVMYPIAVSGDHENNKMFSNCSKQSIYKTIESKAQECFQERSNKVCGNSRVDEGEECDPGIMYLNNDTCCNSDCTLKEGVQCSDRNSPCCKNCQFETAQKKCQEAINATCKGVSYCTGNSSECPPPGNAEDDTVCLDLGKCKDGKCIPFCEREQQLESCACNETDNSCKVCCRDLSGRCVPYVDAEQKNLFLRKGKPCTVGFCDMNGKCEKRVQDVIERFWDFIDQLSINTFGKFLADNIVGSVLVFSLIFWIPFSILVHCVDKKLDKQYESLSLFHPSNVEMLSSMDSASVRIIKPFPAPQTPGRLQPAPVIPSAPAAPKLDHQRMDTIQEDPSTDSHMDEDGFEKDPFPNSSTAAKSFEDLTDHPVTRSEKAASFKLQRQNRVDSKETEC
ADAM10 inh: inhibits human ADAM10; O14672; recombinant ADAM10, EDANS/DABCYL FRET peptide cleavage, 3 h; inhibition, % at 7 µM; actives 0.62% (n = 370,000); AID 720582;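 active means inhibition above a per-campaign cutoff equal to the mean of compounds falling between control-based bounds plus 3 SD, cut at about 20% in these data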;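 further: 0% = DMSO wells while the 100% control is not disclosed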
PLC-beta3 inh: inhibitors of human phospholipase C beta3; actives 0.18% (n = 370,000); Purified PLC-beta3, fluorogenic substrate, fluorescence; AID 720704; inhibition, % at 12.2 µM;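 further: 0% = median of compound wells on plate and 100% = full blocker control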
KLK7 zymogen act: activators of human kallikrein-7 zymogen | P49862 | purified proKLK7, EDANS-DABCYL substrate fluorescence; 100% is mature enzyme control, 0% vehicle | activation, % at 7 µM | actives 0.9% (n = 370,000) | AID 652039;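 active means activation above the mean of all tested compounds plus 3 SD, computed per campaign excluding outliers beyond control limits, cut at about 13% in these data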
PLCgamma1 ctr: inhibits human PLC-gamma1 in PLC-beta3 counter-screen; shares compounds with PLC-gamma1 inh; purified PLC-gamma1, fluorogenic substrate, fluorescence; inhibition, % at 12.3 µM; actives 3.1% (n = 3,300); AID 743258; in the data active means inhibition above about 9.5%
PLCb3 confirm: confirmation of human PLC-beta3 inhibitors; shares compounds with PLC-gamma1 inh; purified PLC-beta3, fluorogenic substrate fluorescence; inhibition, % at 12.3 µM; actives 1% (n = 3,300)
* = called active by the depositor; · = no result shown. Unless noted, no stated cut-off is given here; in the data, active means inhibition above about 11%; inactive means the rest.

SMILES	PLC-gamma1 inh	ADAM17 inh	ADAM10 inh	PLC-beta3 inh	KLK7 zymogen act	PLCgamma1 ctr	PLCb3 confirm
COc1cc(NC(=O)C2CCCN(S(=O)(=O)c3cccc4cccnc34)C2)cc(OC)c1 (stereo not drawn)	-0.5	2.2	1.7	-1.1	-0.3	·	·
CC(=O)Nc1ccc(S(=O)(=O)Nc2ccc3c(c2)OCCO3)cc1Cl	0.2	0.1	5.3	-2.9	0.3	·	·
O=C(NN1C(=O)c2ccccc2NC1c1ccco1)c1ccccc1 (stereo not drawn)	-51.0	-45.8	-113.8	-75.2	1.3	·	·
O=C(NCCCN1CCOCC1)C(=O)NCCc1ccccc1	12.0*	4.0	11.3	5.0	0.1	-4.0	-0.4
CC(=O)Nc1ccc(S(=O)(=O)NCC2CCC(C(=O)N3CCCCC3)CC2)cc1 (stereo not drawn)	9.9*	-4.1	5.8	-7.5	0.1	-3.7	-3.0
COc1cccc(COCCN2CCN(S(=O)(=O)c3ccc(C)cc3)CCC2=O)c1	12.2*	8.1	6.8	9.9	0.2	-6.6	-4.5
O=C(O)c1cccc(CN2C(=O)SC(Nc3ccccc3)C2=O)c1 (stereo not drawn)	-0.1	-6.3	0.7	3.8	0.0	·	·
O=C(N/N=C/c1ccco1)/C(=C/c1cccc([N+](=O)[O-])c1)NC(=O)c1ccccc1	0.0	-0.4	-10.2	-1.0	-0.2	·	·
CN1Cc2nnn(Cc3ccccc3)c2-c2ccccc2S1(=O)=O	0.0	-6.6	-2.0	1.9	0.7	·	·
CN1C2=N[C@H](c3ccc(Br)cc3)CC(=O)N2/C(=C\c2ccccc2)[C@@H]1c1ccccc1	-4.3	4.7	11.8	-2.6	·	·	·
c1ccc(-c2c[nH]c3ccc(OCCN4CCOCC4)c(-c4ccccc4)c23)cc1	-5.1	-4.4	-13.1	-2.9	-0.3	·	·
C[C@H](c1ccccc1)N1C[C@H](COCc2ccccc2)Oc2cc(N3CCC[C@H]3C(N)=O)ccc2S1(=O)=O	2.5	-1.1	5.2	1.0	-0.3	·	·
CC(C)Oc1ccc(S(=O)(=O)N2CCCCCC2)c2ccccc12	1.0	0.1	-0.8	-2.0	0.3	·	·
CCCCN(CC)CCNC(=S)Nc1ccc2nc(N3CCN(C)CC3)cc(C)c2c1	-22.9	-28.0	-53.3	-37.4	2.9	·	·
Cc1cccc(OCCCn2c(CO)nc3ccccc32)c1	12.2*	5.3	3.0	3.5	-0.4	-4.2	-0.9
CN1C(=O)[C@@H]2[C@H](C1=O)[C@@H]1C(=O)Nc3ccccc3C(=O)N1[C@@H]2c1cccc(Br)c1	-43.9	-12.9	-59.0	-61.2	-13.9	·	·
O=c1[nH]nc(-c2ccc(NCCO)c([N+](=O)[O-])c2)c2ccccc12	2.0	-2.1	-2.0	-2.8	-0.5	·	·
CCN1CCCCC(NC(=O)c2cc(OC)c(OC)c(OC)c2)C1=O (stereo not drawn)	6.3	4.4	2.9	9.7	0.2	·	·
O=C1CCN(Cc2ccc(O)cc2)CCN1[C@H](CO)c1ccccc1	9.7*	0.0	1.7	3.8	0.5	-1.9	-0.9
CCOc1cc(/C=N/Nc2cccc(C(=O)O)c2)ccc1OC(=O)c1ccccc1	0.2	-0.4	2.9	-4.2	1.4	·	·
NC(=O)CC(NC(=O)Cc1cccc2ccccc12)c1ccc(NC2CCC2)c([N+](=O)[O-])c1 (stereo not drawn)	10.1*	1.7	5.5	5.2	-0.8	-6.0	0.2
CCn1c(=O)cc(OCC(=O)NCc2ccc(C)o2)c2ccccc21	-4.4	0.4	-3.3	-5.3	0.4	·	·
COc1ccc(-c2cc(C(=O)NN=Cc3ccc(-c4ccccc4)cc3)[nH]n2)cc1	-3.0	3.0	0.8	1.1	0.9	·	·
Cc1cc(C(=O)N/N=C/c2c(C)[nH]n(-c3ccccc3)c2=O)n[nH]1	-1.1	-4.2	-1.9	-6.0	0.5	·	·
O=C(NC1CCCN(Cc2ccc(Cl)cc2)C1)c1ccnc(Cl)c1 (stereo not drawn)	11.1*	6.0	9.8	-13.4	-0.1	-7.8	-2.2
SMILES	PLC-gamma1 inh	ADAM17 inh	ADAM10 inh	PLC-beta3 inh	KLK7 zymogen act	PLCgamma1 ctr	PLCb3 confirm
NC(=NCCc1c[nH]c2ccccc12)NC(=O)c1ccc(Cl)cc1	10.0*	3.0	19.1	-0.7	-0.5	-4.9	-3.8
CCC(=O)N1CCc2cc(Br)c(S(=O)(=O)N3CCC(C(=O)NCCCOC(C)C)CC3)cc21	-0.8	-2.2	-9.8	3.4	0.1	·	·
Cc1ccc2nc(-c3ccco3)c(Cc3ccccc3C(F)(F)F)n2c1	-35.3	-33.2	-110.5	-48.5	-0.7	·	·
COC1CCCCC1Nc1cc(C)ccc1C (stereo not drawn)	9.5*	-0.1	3.6	3.7	0.2	-0.8	-1.2
CC(=O)Nc1cc(S(=O)(=O)Nc2ccccc2C)c(C)cc1C	9.8*	3.9	10.4	6.0	0.4	-1.6	2.6
Fc1ccccc1N1CCN(CC2CC3C=CC2C3)CC1 (stereo not drawn)	12.4*	2.4	7.7	10.8*	-0.3	-2.6	-0.5
O=Cc1cc(N=Nc2cccc(C(=O)O)c2)ccc1O	13.7*	-2.1	-9.8	1.0	-0.5	29.1*	0.9
Cc1cc(C)c(CSc2nnnn2-c2ccc(C(=O)O)cc2)c(C)c1	12.4*	4.8	7.3	-1.5	-0.5	-3.9	-5.4
CN(C)C(=O)c1ccccc1Sc1cc(Cl)ccc1Cl	15.2*	-4.5	5.8	-0.9	0.0	-2.6	-0.6
c1ccc2c(c1)OC(CCCN1CCCCC1)c1ccccc1S2 (stereo not drawn)	10.5*	4.0	5.2	4.2	0.1	-4.5	0.9
O=C(CSc1ccccn1)NC1CCCc2c1cnn2-c1ccccc1F (stereo not drawn)	-3.1	-5.0	-4.2	-4.4	0.6	·	·
CCC(C)Nc1nc2c(c(=O)[nH]c(=O)n2C)n1CCCc1ccccc1 (stereo not drawn)	10.2*	1.4	1.9	-4.3	-0.2	-5.8	-2.6
COCCN1C=C(C(=O)OC)C(c2ccc3c(c2)OCO3)C(C(=O)OC)=C1	-105.9	-54.3	-165.6	-144.0	-1.5	·	·
O=C1NC(Cc2ccccc2)c2nc3cc(F)ccc3c(=O)n2-c2ccccc21 (stereo not drawn)	11.1*	6.4	0.1	-0.6	0.9	-5.4	-4.6
Cc1ccc2nc3n(c(=O)c2c1)-c1ccccc1C(=O)NC3Cc1ccc(O)cc1 (stereo not drawn)	10.1*	8.5	12.1	4.7	-0.1	-6.3	-6.5
COC(=O)c1ccc(OCCOc2ccccc2C)cc1	0.1	1.0	-2.9	-2.5	0.0	·	·
O=C(c1cccc(F)c1)N1CCCC(c2nc(-c3cccs3)no2)C1 (stereo not drawn)	-4.0	2.8	-10.7	1.2	-0.4	·	·
Cc1noc(C(=O)Nc2cccnc2)c1Cl	11.7*	1.0	9.3	4.5	0.5	-6.2	-4.3
O=S(=O)(NC1CCCCC1Oc1ccccc1)c1ccc(Cl)cc1 (stereo not drawn)	-0.1	0.5	7.7	1.4	0.0	·	·
COC(=O)c1ccc(NC(=O)CN2CCN(c3ccccc3)CC2)cc1	12.3*	-0.1	0.2	-7.5	-0.4	-8.5	-7.5
CCN(CC)S(=O)(=O)c1ccc(C(C)NCC(=O)Nc2ccccc2C(=O)NC2CC2)cc1 (stereo not drawn)	10.2*	-0.6	-1.9	-4.5	0.7	-0.5	-0.9

Bioassay records as filed in PubChem.
